In PubChem BioAssay (NCI) one finds growth data, which are given here for 14 compounds.

The panel holds about 83,000 compounds, 20% with a hit somewhere; the sample as a whole holds those more often.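 Compound tested at a single concentration for 48 hours in 96-well plates; a percent growth value below 10 was scored as active.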 Unmarked numbers belong to inactive results. Calls of active or inactive are those of the source.

Assay in all cases: NCI-60 one-dose screen, 48 h (100 = growth as untreated, 0 = no growth, -100 = all killed)
The test system of experiment [1] is SR leukemia. Conditions: 10 µM unless noted.
The subject of experiment [2] is RPMI-8226 leukemia. Conditions: 10 µM.
Experiment [3] relates to OVCAR-8 ovarian. Conditions: 10 µM unless noted.
For experiment [4], the system named is OVCAR-5 ovarian. The conditions noted are these: 10 µM unless noted.
Experiment [5] deals with OVCAR-4 ovarian. Conditions: 10 µM unless noted.
Experiment [6] concerns SK-OV-3 ovarian. The conditions noted are these: 10 µM.
Experiment [7] concerns IGROV1 ovarian. The conditions noted are these: 10 µM unless noted.
Experiment [8] deals with OVCAR-3 ovarian. The conditions noted are these: 10 µM unless noted.
Experiment [9] concerns HS 578T breast. The conditions noted are these: 10 µM unless noted.
Experiment [10] concerns NCI/ADR-RES ovarian. The conditions noted are these: 10 µM unless noted.

As to `Cc1cc(=O)[nH]n1-c1cc(Cl)ccc1N`, the growth in [1] is 96.6%; in experiment [2], 106%; in [3], 103%; in experiment [4] it was 111%; in [5], 105%; in experiment [6] it was 98.6%. The growth was 109% in experiment [7], 124% in experiment [8], 123% in experiment [9] and 90.6% in experiment [10].

Turning to `CCN(CC)CCCNc1ccc(C)c2sc3ccccc3c(=O)c12`, the growth is -11.8% (active) in [1]; 15.4% in experiment [2]; 43.2% in [3]; 56.4% in [4]; 64.8% in experiment [5]; 56.2% in [6]. Also, the growth in [7] is 51.9%; in [8], 68.5%; in experiment [10], 58.4%.

As to `CN([N-]C(=O)CC(=O)[N-]N(C)C(=S)c1ccccc1)C(=S)c1ccccc1.[Cu+2]`, the growth in experiment [1] is -17.7% (active); in experiment [2], -13.7% (active); in experiment [3], -39.1% (active); in experiment [4], -53.4% (active); in experiment [5] it was -98.4% (active); in experiment [6] it was -99.1% (active). Besides, the growth in [7] was -93.2% (active); in [8] it was -85.7% (active); in [9] it was -12.3% (active); in experiment [10], -3.82% (active).

As for `CC1SC(c2ccc(Cl)cc2)N(CCc2cccs2)C1=O` (configuration not stated), the growth was -1.75% (active) in [1]; -10.3% (active) in experiment [2]; 4.04% (active) in [3]; 8.29% (active) in [4]; 8.71% (active) in experiment [5]; 5.5% (active) in experiment [6]. In addition, the growth in experiment [7] was 4.04% (active); in experiment [8] it was -30.3% (active); in experiment [9], -16% (active); in experiment [10], -11% (active).

In the case of `Cc1nc2cc(Nc3nc(N4CCOCC4)nc(N4CCN(C)CC4)n3)ccc2n1Cc1ccccc1`, the growth is 93% in experiment [1]; 102% in experiment [2]; 98.3% in [3]; 96.7% in [4]; 100% in experiment [5]; 103% in experiment [6]. The growth in experiment [7] is 103%; in experiment [8] it was 115%; in [9], 108%; in experiment [10] it was 110%.

For `C=CC(=O)N1CC2(CCC(n3nc(-c4ccc(Oc5ccccc5)cc4)c4c(N)ncnc43)CC2)C1`, the growth is -23.2% (active) in [1]; -56% (active) in experiment [2]; -36.5% (active) in experiment [3]; -0.902% (active) in experiment [4]; -10.7% (active) in experiment [5]; -24.6% (active) in experiment [6]. In addition, the growth in [7] was -51.2% (active); in experiment [8], -36.6% (active); in [9], -35.5% (active); in experiment [10], -9.16% (active).

As to `COc1ccc(/C=C2\CN(Cc3cn(CCCNc4ccnc5cc(Cl)ccc45)nn3)C/C(=C\c3ccc(OC)c(OC)c3)C2=O)cc1OC`, the growth was -11.8% (active) in [1]; -35.5% (active) in [2]; 6.8% (active) in experiment [3]; 2.05% (active) in experiment [4]; 21.3% in experiment [5]; 36.5% in [6]. In addition, the growth in experiment [7] was 31.7%; in experiment [8] it was 12.7%; in [9], 34%; in [10] it was 94.4%.

With `O=C(Nc1ccccc1O)c1ccc(NS(=O)(=O)c2cccc3cccnc23)cc1`, the growth is 32.8% in experiment [1]; 15.3% in experiment [2]; 23.9% in [3]; 16.5% in [4]; 74.5% in [5]; 64.5% in [6]. The growth in [7] is 58.6%; in experiment [8], 62.5%; in [9], 37.3%; in experiment [10], 29.2%.

On to `O=C1CC2c3cc(-c4cc5ccccc5o4)ccc3CCN2C(=O)N1c1ccccc1` (configuration not stated), for which the growth in experiment [1] is 57.6%; in experiment [2] it was 68.1%; in experiment [3], 88.4%; in experiment [4] it was 97.9%; in experiment [5], 84.7%; in experiment [6] it was 80%. Further, the values for the growth in experiment [7], in [9] and in experiment [10] were 84.6%, 107% and 81.4%, respectively.

With `C=C[C@H]1C[C@@H]2C[C@@H]3[C@H]4C/C=C\C(=O)NCCCC5NC(=O)C(=C(O)/C=C/[C@@H]4CC(=O)[C@H]3[C@@H]2[C@H]1C)C5=O` (some centres not stated), the growth in [1] is -55.9% (active); in [2] it was -54.5% (active); in experiment [3] it was -84.7% (active); in [4] it was -92.7% (active); in experiment [5], -78.1% (active); in experiment [6], -100% (active). The results for the growth in [7], in [8] and in [10] were -62.8% (active), -95.3% (active) and -73.4% (active), respectively.

As for `COc1cc(CNCCN2C(=O)c3ccc4c5c(ccc(c35)C2=O)C(=O)N(CCNCc2cc(OC)c(OC)c(OC)c2)C4=O)cc(OC)c1OC`, the growth in experiment [1] was 0.859% (active); in experiment [2], -25.5% (active); in experiment [3], -47.3% (active); in experiment [4], -78.7% (active); in experiment [5], -70.9% (active); in experiment [6], -96.9% (active). In addition, the growth was -53.5% (active) in experiment [7], -99.1% (active) in experiment [8], -60.7% (active) in [9] and -20.2% (active) in [10].

Take `CC(=O)Nc1ccc(Sc2ccc([N+](=O)[O-])o2)cc1`: the growth was 26.1% in [1]; 9.87% (active) in experiment [2]; -1.51% (active) in experiment [3]; 94.8% in [4]; 23.5% in experiment [5]; 120% in [6]. For the same compound, the growth was 42.2% in [7], -8.53% (active) in experiment [8], 46.8% in experiment [9] and 15.9% in experiment [10].

On to `COc1ccc(-n2c(SCc3cc(OC)c(OC)c(OC)c3)nc3ccc(C)cc3c2=O)c(OC)c1`, for which the growth is 7.68% (active) in experiment [1]; -4.23% (active) in experiment [2]; 45.6% in experiment [3]; 43.2% in experiment [4]; 57.4% in [5]; 45.3% in experiment [6]. In addition, the growth in experiment [7] was 35.7%; in [8], -4.61% (active); in experiment [9] it was 6.73% (active); in [10], 1.42% (active).

Turning to `COc1ccccc1/C=C/C(=O)/C=C/c1ccccc1O`, the growth was -61.2% (active) in [1]; -53.7% (active) in [2]; 2.91% (active) in experiment [3]; -35% (active) in experiment [4]; 12.6% in [5]; 88.9% in experiment [6]. Further, the growth in [7] was 5.17% (active); in [8] it was -40.9% (active); in experiment [9], -40.9% (active); in [10], -19.4% (active).
